# PKM2 inh: inhibitors of human pyruvate kinase M2. actives 0.058% (n = 260,000). Potency, µM (highest dose often 57.5 µM), for the others: at the top dose activity change, negative = inhibition, actives largely listed as inhibitors. purified PKM2, ATP generation, Kinase-Glo luminescence. P14618; note: potency is the fitted concentration of half-maximal effect; nearly all actives have a fitted effect of over 60% in size
# Target sequence (P14618 whole entry, looked up): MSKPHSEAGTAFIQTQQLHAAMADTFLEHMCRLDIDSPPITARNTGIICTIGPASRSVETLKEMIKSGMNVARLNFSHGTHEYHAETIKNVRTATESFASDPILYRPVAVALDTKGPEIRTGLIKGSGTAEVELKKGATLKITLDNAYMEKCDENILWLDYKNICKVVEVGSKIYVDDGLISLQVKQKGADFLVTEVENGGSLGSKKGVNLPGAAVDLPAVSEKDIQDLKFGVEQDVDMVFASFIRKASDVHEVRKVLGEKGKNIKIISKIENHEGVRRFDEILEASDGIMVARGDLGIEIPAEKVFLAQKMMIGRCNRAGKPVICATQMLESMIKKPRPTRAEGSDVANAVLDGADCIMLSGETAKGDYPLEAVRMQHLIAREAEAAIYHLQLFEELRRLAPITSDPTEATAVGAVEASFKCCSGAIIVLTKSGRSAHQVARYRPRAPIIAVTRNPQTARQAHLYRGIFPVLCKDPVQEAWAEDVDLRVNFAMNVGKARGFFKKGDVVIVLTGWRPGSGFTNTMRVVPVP
#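 Coupled luciferase luminescence (Kinase-Glo) detects ATP generated from 0.1 mM ADP and 0.5 mM PEP in imidazole buffer pH 7.2 with KCl, MgCl2; 1 h at room temperature. Enzyme at intermediate activity; normalized to uninhibited and no-enzyme controls.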
# PKM2 inh dose: confirmation of human pyruvate kinase M2 inhibitors, concentration-response; shares compounds with PKM2 inh; purified hPK-M2, Kinase-Glo ATP luminescence, 1 h; Potency, µM (highest dose often 57.5 µM), inactives show top-dose activity change, negative = inhibition, usual class: inhibitors; actives 50% (n = 55); AID 2263
# PKM2 FLuc cs: counter-screen for pyruvate kinase M2 inhibitors: firefly luciferase inhibition; shares compounds with PKM2 inh; Kinase-Glo firefly luciferase, luminescence, 8 min; Potency, µM (titrated, usually from 57.5 µM), inactives show at the highest dose activity, negative = inhibition, most hits filed as inhibitors; actives 30% (n = 55)
# PKM2 inh LDH: confirmation of human pyruvate kinase M2 inhibitors, coupled readout; shares compounds with PKM2 inh; purified hPK-M2, LDH-coupled NADH fluorescence kinetic; Potency, µM (top dose mostly 57.5 µM), for the others: at the top dose activity change, negative = inhibition, hits mostly inhibitors; 55 tested, under 10 active; AID 2267
# Numbers without * were called inactive; ? = inconclusive; . = no result given. This is one part of a sample in which hits are shown more often than they occur. Calls come from the whole dose curve; as a rule, active = well fitted curve in the direction sought with a large enough effect; inconclusive = small, poorly fitted or top-dose-only effect, or another doubt; inactive = no such curve, though single readings can be large; an effect the other way counts as inactive or inconclusive.
SMILES,PKM2 inh,others
CC1=C(C(=O)OCc2ccccc2)C(c2cccc(F)c2)NC(=O)N1 (configuration not stated),0.6%,
O=C(CCc1ccccc1)N1CCN(S(=O)(=O)c2cccs2)CC1,83.5%,
CN(Cc1ccon1)Cc1cn(C)nc1-c1cccc(Cl)c1,10µM*,PKM2 inh dose=5.9%;PKM2 FLuc cs=-0.6%;PKM2 inh LDH=-9.2%
Oc1ccc(/C=N/N2CCN(C3c4ccccc4-c4ccccc43)CC2)cc1O,79.0%,
Cc1ccc(S(=O)(=O)N2CCN(C(=S)NCc3ccc4c(c3)OCO4)CC2)cc1,39.6%,
CCC12CC3CC(C1)CC(C(=O)NNC(N)=O)(C3)C2,-1.7%,
C=CCn1c(SCc2nc3ccccc3c(=O)[nH]2)nc2scc(C3CC3)c2c1=O,64.3%,
O=C(Nc1ccccc1)C1=C(O)CC(c2ccc(Cl)cc2)N2CCN=C12 (configuration not stated),71.3%,
Cc1ccc(Nc2c(-c3ccsc3)nc3cccc(C)n23)cc1,.,PKM2 inh dose=4.2%;PKM2 FLuc cs=-3.9%;PKM2 inh LDH=?
Cc1ccc2nc(-c3ccc(C)o3)c(NC3CCCC3)n2c1,.,PKM2 inh dose=10.9%;PKM2 FLuc cs=0.8%;PKM2 inh LDH=?
Cc1ccc(-c2csc(Nc3ccc(S(N)(=O)=O)cc3)n2)o1,88.6%,
COc1ccc2nc(S(=O)Cc3ncc(C)c(OC)c3C)[nH]c2c1 (configuration not stated),58.2%,
CC1(C)SC(=S)N(c2ccccc2)C1/[N+]([O-])=C/c1cccc([N+](=O)[O-])c1 (configuration not stated),33.2%,
Cc1ccc(Nc2c(-c3ccc(C)o3)nc3cccc(C)n23)cc1,.,PKM2 inh dose=14.0%;PKM2 FLuc cs=0.4%;PKM2 inh LDH=6.51µM*
Cc1[nH]n(-c2ccccc2)c(=S)c1C=Nc1ccc([N+](=O)[O-])cc1,11.2µM*,
COc1cccc(/C=N/NC(=O)c2cc3c(OC)cccc3[nH]2)c1O,17.4%,
O=C(CC(C(=O)NCc1ccccc1)c1nc2ccccc2c(=O)[nH]1)NCc1ccccc1 (configuration not stated),43.6%,
COc1ccc(Nc2c(-c3ccc(C)o3)nc3ccccn23)cc1,.,PKM2 inh dose=11.3%;PKM2 FLuc cs=5.0%;PKM2 inh LDH=10.4%
Cc1ccc(-c2nc3cnccn3c2Nc2ccc3c(c2)OCCO3)o1,48.9%,
Cc1ccc(NS(=O)(=O)c2ccc3[nH]c(=O)sc3c2)cc1,50.6%,
COc1cccc(/C=N/Nc2ncnc3c2[nH]c2ccc(C)cc23)c1OC,57.0%,
COc1ccc(NC(=O)c2cc(-c3ccc(C)o3)nc3ccccc23)cc1OC,38.5%,
O=C(C1CC1)N1CCN(S(=O)(=O)c2ccc3c(c2)OCCO3)CC1,33.1%,
CSc1nnnn1-c1ccc(C(=O)OCC(=O)N2CCOCC2)cc1,34.4%,
O=C(CCCl)N(Cc1nc2ccccc2c(=O)[nH]1)Cc1cccs1,54.4%,
SMILES,PKM2 inh,others
O=C1CNC(=S)N1CCc1ccc(O)c(O)c1,45.4%,
CCN(CC)S(=O)(=O)c1ccc(OC)c(NC(=O)c2cc(C)on2)c1,48.7%,
Cc1ccc(NS(=O)(=O)c2cc3c4c(cccc4c2)C(=O)NC3=O)cc1C,97.2%,
CN(C)c1ccc(/C=N/NC(=O)c2ccccc2O)o1,56.4%,
Cc1ccc(Nc2c(-c3ccsc3)nc3c(C)cccn23)cc1,.,PKM2 inh dose=7.7%;PKM2 FLuc cs=-0.8%;PKM2 inh LDH=?
C/C(=N\NC(=O)CNc1ccccc1)c1ccccc1,59.6%,
O=C(NCc1ccco1)c1ccc2nc3sc4c(c3c(=O)n2c1)CCCC4,32.7%,
CS(=O)(=O)c1sc(C#N)c2c1C(=O)CC(c1ccccc1)C2 (configuration not stated),35.2%,
CC(=O)Nc1ccc(-n2nnnc2SCC(=O)Nc2cccc(NC(=O)c3ccco3)c2)cc1,42.8%,
CCN1CCN(S(=O)(=O)c2ccc(Cl)c(C(=O)NC(C)(C)C)c2)CC1,36.3%,
Cc1c(CCC(=O)NC2CC2)c(=O)oc2cc(O)ccc12,35.4%,
CNS(=O)(=O)c1ccc2c(c1)oc(=O)c1cc(S(=O)(=O)NC)ccc12,104.5%,

# Compound activity as filed in PubChem.
